The results in this text go back to the supplement of paper PMC8877412.

Molecules are shown by their SMILES. Structures can show the parent of a compound that is named as a salt. ± gives the uncertainty stated by the source.

The test system of the experiment is NCC-PMP1-C1. As to the kind of experiment: cell viability relative to DMSO control; higher = less growth inhibition. The following applies: 10 µM; 72 h. On the procedure:
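NCC-PMP1-C1 pseudomyxoma peritonei cells were seeded in 384-well plates coated with Matrigel and MEF (1e4 cells). Viability was read after 72 h by CCK-8 and expressed as % of the DMSO control, mean ± SD of duplicates.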
On to `CCOC(=O)[C@H](CCc1ccccc1)N[C@H]1CS[C@H](c2cccs2)CN(CC(=O)O)C1=O` [Temocapril HCl], for which the cell viability (as a rule, a read-out of living cells in per cent, often relative to untreated cells) was found to be 84.76 ± 0.83%.

Turning to `CN(C)C/C=C/C(=O)Nc1cc2c(Nc3ccc(F)c(Cl)c3)ncnc2cc1O[C@H]1CCOC1` [Afatinib (BIBW2992) Dimaleate], the cell viability was 29.3 ± 2.4%.

On to `CC/C(=C(/CC)c1ccc(O)cc1)c1ccc(O)cc1` [Diethylstilbestrol], for which the cell viability worked out at 121.2 ± 0.53%.

As to `COc1cc(OC)cc(N(CCNC(C)C)c2ccc3ncc(-c4cnn(C)c4)nc3c2)c1` [Erdafitinib], the cell viability was 59.1 ± 2.4%.

As for `Nc1nc(CC(=O)Nc2ccc(CCNC[C@H](O)c3ccccc3)cc2)cs1` [Mirabegron], the cell viability was 101 ± 5.9%.

In the case of `CC1=C(/C=C/C(C)=C/C=C/C(C)=C/C(=O)O)C(C)(C)CCC1` [Tretinoin], the cell viability was found to be 129 ± 16%.

As for `O=[n+]1c(CBr)c(CBr)n([O-])c2ccccc21` [Conoidin A], the cell viability amounted to 112 ± 22%.

`CCC[C@@H]1C[C@@H](C(=O)N[C@@H]([C@H]2O[C@H](SC)[C@H](O)[C@@H](O)[C@H]2O)[C@@H](C)O)N(C)C1` [Lincomycin HCl]: the cell viability is 74.4 ± 15%.

Take `Cc1ccc(C(=O)Nc2ccc(CN3CCN(C)CC3)c(C(F)(F)F)c2)cc1C#Cc1cnc2cccnn12`: the cell viability is 1.8 ± 0.67%.

Consider `Cc1ccc(F)c(NC(=O)Nc2ccc(-c3cccc4[nH]nc(N)c34)cc2)c1` [Linifanib (ABT-869)], for which the cell viability is 45.2 ± 6.3%.

`COc1cc2ncnc(Nc3ccc(F)c(Cl)c3)c2cc1NC(=O)/C=C/CN1CCCCC1`: the cell viability was 68.1 ± 1.6%.

On to `CCN(CC)CCNC(=O)c1c(C)[nH]c(/C=C2\C(=O)Nc3ccc(F)cc32)c1C` [Sunitinib], for which the cell viability stood at 35.5 ± 3.6%.

Regarding `C[C@@H](CN1CC(=O)NC(=O)C1)N1CC(=O)NC(=O)C1` [Dexrazoxane], the cell viability turned out to be 94.8 ± 15%.

`O=C(c1ccc(OCCN2CCCCC2)cc1)c1c(-c2ccc(O)cc2)sc2cc(O)ccc12` [Raloxifene HCl]: the cell viability worked out at 92.9 ± 5.5%.

`Nc1nc(F)nc2c1ncn2[C@@H]1O[C@H](COP(=O)(O)O)[C@@H](O)[C@@H]1O` [Fludarabine Phosphate]: the cell viability is -11.4 ± 1.5%.

For the compound `COC(=O)C[C@](O)(CCCC(C)(C)O)C(=O)O[C@@H]1C(OC)=C[C@]23CCCN2CCc2cc4c(cc2[C@H]13)OCO4` [Homoharringtonine], the cell viability was -1.02 ± 0.42%.

For `COc1cc2ncnc(Nc3ccc(F)c(Cl)c3)c2cc1OCCCN1CCOCC1` [Gefitinib(ZD1839)], the cell viability stood at 85.16 ± 0.73%.

In the case of `Nc1ncn([C@@H]2O[C@H](CO)[C@@H](O)[C@H]2O)c(=O)n1` [Azacitidine], the cell viability is 83.3 ± 6.9%.

Turning to `C=C1C[C@@H]2CC[C@@]34C[C@H]5O[C@H]6[C@@H](O3)[C@H]3O[C@H](CC[C@@H]3O[C@H]6[C@H]5O4)CC(=O)C[C@@H]3[C@@H](OC)[C@@H](C[C@H](O)CN)O[C@H]3C[C@H]3O[C@@H](CC[C@@H]1O2)C[C@@H](C)C3=C` [Eribulin], the cell viability came out at 53.95 ± 0.3%.

Regarding `COC(=O)c1ccc2c(C(=Nc3ccc(N(C)C(=O)CN4CCN(C)CC4)cc3)c3ccccc3)c(O)[nH]c2c1` [Nintedanib (BIBF 1120)], the cell viability was 23.9 ± 1.6%.

`CNC(=O)c1cc(Oc2ccc(NC(=O)Nc3ccc(Cl)c(C(F)(F)F)c3)cc2)ccn1` [Sorafenib Tosylate]: the cell viability stood at 148 ± 14%.

`C[C@]1(O)C[C@@H](c2nc(-c3ccc4ccc(-c5ccccc5)nc4c3)c3c(N)nccn32)C1` [Linsitinib (OSI-906)]: the cell viability is 58.9 ± 2.1%.

On to `Cc1ccc(-c2cc(C(F)(F)F)nn2-c2ccc(S(N)(=O)=O)cc2)cc1` [Celecoxib], for which the cell viability amounted to 99.99 ± 0.53%.

Take `CCCCC1C(=O)N(c2ccccc2)N(c2ccccc2)C1=O` [Phenylbutazone]: the cell viability was found to be 119 ± 5.4%.

Consider `Nc1cccc2c1C(=O)N(C1CCC(=O)NC1=O)C2=O` (stereo not given) [Pomalidomide], for which the cell viability worked out at 99.2 ± 2.3%.

As to `Nc1ccn([C@@H]2O[C@H](CO)[C@@H](O)C2(F)F)c(=O)n1` [Gemcitabine], the cell viability is 68.1 ± 11%.

For `C#CCC(Cc1cnc2nc(N)nc(N)c2n1)c1ccc(C(=O)N[C@@H](CCC(=O)O)C(=O)O)cc1` (stereo not given in full) [Pralatrexate], the cell viability came out at 104 ± 9.8%.

Take `CCCCNC(=O)NS(=O)(=O)c1ccc(C)cc1` [Tolbutamide]: the cell viability is 96.4 ± 6.1%.

In the case of `O=c1[nH]cc(F)c(=O)[nH]1` [Fluorouracil (5-Fluoracil, 5-FU)], the cell viability is 86.7 ± 7.5%.

As to `O=C(O)C1(C(=O)O)CCC1.[NH2-].[NH2-].[Pt+2]` [Carboplatin], the cell viability turned out to be 61.9 ± 9.4%.

As for `N#CC[C@H](C1CCCC1)n1cc(-c2ncnc3[nH]ccc23)cn1`, the cell viability was determined as 83.6 ± 8.2%.

As to `Nc1[nH]cnc2ncnc1-2` [Adenine HCl], the cell viability is 108 ± 25%.

As for `CC(C)C[C@H](NC(=O)[C@H](Cc1ccccc1)NC(=O)c1cnccn1)B(O)O` [Bortezomib (PS-341)], the cell viability is -0.129 ± 0.47%.

With `CC(=O)OCC(=O)[C@@]1(O)CC[C@H]2[C@@H]3CCC4=CC(=O)CC[C@]4(C)[C@H]3C(=O)C[C@@]21C` [Cortisone acetate], the cell viability stood at 114 ± 4.4%.

Turning to `COc1cc([C@@H]2c3cc4c(cc3[C@@H](O[C@@H]3O[C@@H]5CO[C@@H](c6cccs6)O[C@H]5[C@H](O)[C@H]3O)[C@H]3COC(=O)[C@H]23)OCO4)cc(OC)c1O` [Teniposide], the cell viability was found to be 13.5 ± 1.5%.

Turning to `COc1cc2c(cc1O)CC[C@@H]1[C@@H]2CC[C@]2(C)[C@@H](O)CC[C@@H]12` [2-Methoxyestradiol (2-MeOE2)], the cell viability is 98 ± 4%.

For the compound `CC1=C(CC(=O)O)c2cc(F)ccc2/C1=C\c1ccc([S+](C)[O-])cc1` (stereo not given) [Sulindac], the cell viability stood at 111 ± 29%.

Regarding `CNC(=O)c1ccc(-c2cnc3ncc(Cc4ccc5ncccc5c4)n3n2)cc1F`, the cell viability came to 108 ± 9.8%.

In the case of `C=CC(=O)N1CCC[C@@H](n2nc(-c3ccc(Oc4ccccc4)cc3)c3c(N)ncnc32)C1`, the cell viability came out at 59 ± 5.5%.

On to `COc1ccc2c(c1OC)C(=O)O[C@@H]2[C@H]1c2c(cc3c(c2OC)OCO3)CCN1C` [Noscapine HCl], for which the cell viability was determined as 90.5 ± 4.2%.
